This note sets out measurements from PubChem BioAssay.

Test [1] is described as follows: signal quenchers or enhancers, Cy5 substrate/SSB – biochemical, NIH Clinical Collection, E. coli SSB, artefact control for HCV NS3 helicase inhibitor project (AID 743268). As to conditions: Cy5-oligo bound E. coli SSB, fluorescence interference.
For test [2], the system named is Hepatitis C virus NS3 helicase. As to the kind of experiment: blockers of NS3h binding to DNA – biochemical, fluorescence polarization, NIH Clinical Collection, primary screen (AID 743270). As to conditions: NS3 helicase binding to Cy5-dT15 DNA, stronger effect = higher value, concentration not given here.
In test [3] the target is Single-stranded DNA-binding protein (Escherichia coli (strain K12)) (UniProt P0AGE0). Kind of test: SSB-ssDNA binding inhibitors – biochemical, fluorescence polarization, NIH Clinical Collection, counter-screen for HCV NS3 helicase inhibitor project (AID 743271; in the data active = inhibition above about 28%). As to conditions: E. coli SSB-DNA binding, stronger effect = higher value, concentration not given here.
A short description of test [4]: compounds distorting NS3 helicase fluorescence signal – biochemical, NIH Clinical Collection, artefact control for HCV NS3 helicase inhibitor project (AID 743272).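 Note: HCV NS3 helicase with a Cy5 labelled single stranded DNA probe.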 The note with it: fluorescence interference counterscreen, HCV NS3 helicase assay; stronger effect = lower value. A general note: A counterscreen serves to expose hits that act by an unwanted route or on another target.

A short description of test [5]: Wnt pathway potentiators raising nuclear beta-catenin – imaging, WNT3A-conditioned medium, mouse C2C12, NPC library, primary screen (AID 1117326; in the data active = nuclear beta-catenin stimulation mostly above about 4.2%, no sharp cut-off; inactive = mostly below about 10%). As to conditions: stronger effect = higher value.
Test [6] can be described thus: stimulators of insulin release from INS-1E, primary screen, cell-based, 5 mM glucose, NPC library (AID 1117329;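 active = compound raises insulin release from rat beta cells at 5 mM glucose, no numeric limit stated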). As to conditions: rat INS-1E insulin secretion, at 10 µM, stronger effect = higher value.
Test [7] can be described thus: growth inhibition of GSK3B-pretreated HCT116 cells – cell-based, CellTiter-Glo, 0.2 to 20 µM (AID 1117336;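 active = compounds lowering colon cancer cell viability after pretreatment blocking the GSK3B kinase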). As to conditions: HCT116 viability after GSK3B inhibitor, at 20 µM, stronger effect = higher value.
The nature of test [8]: inhibition of endothelial tube formation, primary screen, imaging, VEGF stimulated, CD31 staining, tube area, NPC library (AID 1117340;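 active = compound that reduces growth-factor-driven endothelial tube area in a mixed cell culture, no cutoff stated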). As to conditions: VEGF-stimulated ADSC/ECFC co-culture, at 10 µM, stronger effect = higher value.
Test [9] can be described thus: GLP1 release stimulators, primary, NCI-H716, NPC library (AID 1117341;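 active = compound raises GLP1 secretion from the human gut endocrine cells, with no numeric limit stated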). As to conditions: NCI-H716 cells, at 10 µM, stronger effect = higher value.
A short description of test [10]: HCT116 colon cancer cell growth inhibition, primary screen, CellTiter-Glo luminescence, NPC library (AID 1117342;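 active = compounds that lower survival of HCT116 colon cancer cells in the luminescence readout, no numeric limit stated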). The note with it: at 20 µM (top of the series). (In general: ATP-based viability assays read luminescence as a measure of living cells.)
The nature of test [11]: reduced SW480 viability measured with CellTiter-Glo, NPC library, primary (AID 1117343;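 active = compounds that lower viability of the colon cancer cells in the luminescence readout, with no numeric limit stated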). The note with it: CellTiter-Glo luminescence; at 20 µM (top of the series).
Test [12] in a line: NPC library primary testing for decreased DLD-1 cell viability via CellTiter-Glo (AID 1117346;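 active = compounds that lower survival of DLD-1 colon cancer cells in the luminescence readout, no cutoff given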). The note with it: DLD-1 viability, CellTiter-Glo luminescence; at 20 µM (top of the series).
The target of test [13] is 6-phosphogluconate dehydrogenase, decarboxylating (Homo sapiens) (UniProt P52209). Kind of test: inhibition of human phosphogluconate dehydrogenase – biochemical, recombinant enzyme, NADPH absorbance, primary screen (AID 1159550;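 active = at least 20% inhibition of 6-phosphogluconate dehydrogenase activity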). The note with it: recombinant 6PGD, NADPH absorbance 341 nm; at 10 µM; stronger effect = higher value.
Test [14] in a line: EMT-state selective cytotoxicity in co-culture – imaging, PC-3E GFP, TEM4-18 mCherry, primary screen (AID 1345086;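 active = compounds killing one labelled cell type while sparing the other, by normalised counts and ratio limits, not self-fluorescent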;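 for all read-outs here: cells exposed to compound for 72 h before imaging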;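 for red/green cell ratio (normalised): normalised mesenchymal count divided by normalised epithelial count so high means epithelial killing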). The note with it: PC-3E GFP / TEM4-18 mCherry co-culture, imaging cell counts, at 1 µM; for red/green cell ratio (normalised): actives lie on both sides, counts scaled to control wells, 1 = unselective.
A short description of test [15]: MELAS cybrid and Rieske KO viability enhancers – cell-based, MELAS cybrids, Rieske KO mouse fibroblasts, CellTiter-Glo, primary screen (AID 1508586;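 active = mean z-score across replicates of 1.96 or higher in either the MELAS or the Rieske mutant cell line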;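 note: z relative to plate mean and SD of compound and empty wells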). The note with it: low glucose.
Test [16] has as its target NAD(+) hydrolase SARM1 (Homo sapiens) (UniProt Q6SZW1). Kind of test: blocking NAD cleavage by SARM1 SAM-TIR – cell lysate, NAD-Glo luminescence (AID 1508614;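 active = compound whose remaining NAD level is above about 45 nM, limit read from the data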;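 note: higher remaining NAD means stronger inhibition of SARM1 NADase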). As to conditions: SAM-TIR HEK293T lysate NADase, at 1 µM, stronger effect = higher value.
Test [17] concerns the target Mitogen-activated protein kinase 7 (Homo sapiens) (UniProt Q13164). As to the kind of experiment: Gal4-ERK5 driven luciferase induction – cell-based, HTS, primary screen (AID 1508626;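 active = luciferase signal above three times the same-plate solvent-only control wells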;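 note: luciferase driven by Gal4-ERK5 fusion binding five Gal4 sites before minimal TATA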). The note with it: HeLa Gal4-ERK5 transactivation, 18 h, at 5 µM, stronger effect = higher value.
Test [18] concerns F380Y. As to the kind of experiment: BK channel mutant inhibitors and activators – cell-based, U2OS BacMam, thallium flux, beta subunits, selectivity assay, profiling panel (AID 1259406;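 active = thallium flux through the channel raised or lowered by more than 3 SD from vehicle-only wells, actives on both sides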;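 note: initial slope of Thallos dye fluorescence rise after thallium is added; log ratio against the mean of 0.3% DMSO vehicle wells on the same plate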). As to conditions: U2OS BacMam BK variants, at 30 µM.
Test [19] is described as follows: P. berghei load reduction in hepatocytes – cell-based, HepG2, luciferase luminescence, HepG2 viability, primary screen (AID 624349; in the data active = parasite load remaining mostly below about 12%, no sharp cut-off; inactive = mostly above about 10%;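 note: 100% = mean of DMSO negative control wells on the same plate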). The note with it: P. berghei liver stage in HepG2, luciferase luminescence, concentration not given here; parasite load remaining: stronger effect = lower value; viability: measured here: HepG2 viability without parasites.
Where [20] appears, read: measured here: epithelial PC-3E GFP cell survival.
Where [21] appears, read: measured here: mesenchymal TEM4-18 mCherry cell survival.
The mark [22] stands for this setting: MELAS cybrid survival, CellTiter-Glo 48 h, stronger effect = higher value.
The mark [23] stands for this setting: Rieske KO mouse fibroblast survival, CellTiter-Glo 72 h.

Values joined by “and” are separate entries in the source; they are usually repeats but may differ in a detail not shown here. Equal entries are not always repeated. Active and inactive are the calls of the source. Unless noted, the rule behind the calls is not given here.

6-phosphogluconate dehydrogenase, decarboxylating (Homo sapiens), sequence (P52209 whole entry, looked up): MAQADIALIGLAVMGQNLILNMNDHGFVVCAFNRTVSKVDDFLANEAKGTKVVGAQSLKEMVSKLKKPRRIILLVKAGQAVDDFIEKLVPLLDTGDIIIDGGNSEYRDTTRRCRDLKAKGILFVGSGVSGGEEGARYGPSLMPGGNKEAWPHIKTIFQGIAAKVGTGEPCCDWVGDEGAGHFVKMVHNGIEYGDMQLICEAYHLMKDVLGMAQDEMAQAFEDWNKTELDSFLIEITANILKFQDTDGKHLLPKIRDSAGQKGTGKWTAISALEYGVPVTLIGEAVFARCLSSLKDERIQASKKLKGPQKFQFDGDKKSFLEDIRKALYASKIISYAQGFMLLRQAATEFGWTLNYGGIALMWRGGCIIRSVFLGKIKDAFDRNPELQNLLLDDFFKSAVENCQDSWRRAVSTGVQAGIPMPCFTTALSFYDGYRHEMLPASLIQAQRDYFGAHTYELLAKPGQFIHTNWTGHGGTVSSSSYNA
NAD(+) hydrolase SARM1 (Homo sapiens), sequence (Q6SZW1 whole entry, looked up, the tested form may be a part): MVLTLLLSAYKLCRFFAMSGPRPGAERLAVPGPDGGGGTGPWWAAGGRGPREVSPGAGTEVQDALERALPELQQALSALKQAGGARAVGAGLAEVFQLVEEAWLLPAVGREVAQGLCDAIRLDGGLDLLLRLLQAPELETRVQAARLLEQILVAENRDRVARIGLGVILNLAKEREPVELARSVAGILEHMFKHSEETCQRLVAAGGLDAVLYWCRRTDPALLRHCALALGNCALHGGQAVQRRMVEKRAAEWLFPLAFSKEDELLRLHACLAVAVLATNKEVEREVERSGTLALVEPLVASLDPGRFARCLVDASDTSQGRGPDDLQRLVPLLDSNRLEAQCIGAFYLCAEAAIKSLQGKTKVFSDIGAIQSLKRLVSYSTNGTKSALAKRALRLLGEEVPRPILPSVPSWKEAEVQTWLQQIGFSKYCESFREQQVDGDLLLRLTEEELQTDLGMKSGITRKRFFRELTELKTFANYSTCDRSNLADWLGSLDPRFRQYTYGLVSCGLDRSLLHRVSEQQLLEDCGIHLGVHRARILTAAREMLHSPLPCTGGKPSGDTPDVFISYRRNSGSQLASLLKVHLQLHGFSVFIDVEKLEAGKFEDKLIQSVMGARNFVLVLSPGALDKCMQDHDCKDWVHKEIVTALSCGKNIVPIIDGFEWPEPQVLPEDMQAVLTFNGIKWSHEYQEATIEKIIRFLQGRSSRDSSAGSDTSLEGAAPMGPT
Mitogen-activated protein kinase 7 (Homo sapiens), sequence (Q13164 whole entry, looked up, the tested form may be a part): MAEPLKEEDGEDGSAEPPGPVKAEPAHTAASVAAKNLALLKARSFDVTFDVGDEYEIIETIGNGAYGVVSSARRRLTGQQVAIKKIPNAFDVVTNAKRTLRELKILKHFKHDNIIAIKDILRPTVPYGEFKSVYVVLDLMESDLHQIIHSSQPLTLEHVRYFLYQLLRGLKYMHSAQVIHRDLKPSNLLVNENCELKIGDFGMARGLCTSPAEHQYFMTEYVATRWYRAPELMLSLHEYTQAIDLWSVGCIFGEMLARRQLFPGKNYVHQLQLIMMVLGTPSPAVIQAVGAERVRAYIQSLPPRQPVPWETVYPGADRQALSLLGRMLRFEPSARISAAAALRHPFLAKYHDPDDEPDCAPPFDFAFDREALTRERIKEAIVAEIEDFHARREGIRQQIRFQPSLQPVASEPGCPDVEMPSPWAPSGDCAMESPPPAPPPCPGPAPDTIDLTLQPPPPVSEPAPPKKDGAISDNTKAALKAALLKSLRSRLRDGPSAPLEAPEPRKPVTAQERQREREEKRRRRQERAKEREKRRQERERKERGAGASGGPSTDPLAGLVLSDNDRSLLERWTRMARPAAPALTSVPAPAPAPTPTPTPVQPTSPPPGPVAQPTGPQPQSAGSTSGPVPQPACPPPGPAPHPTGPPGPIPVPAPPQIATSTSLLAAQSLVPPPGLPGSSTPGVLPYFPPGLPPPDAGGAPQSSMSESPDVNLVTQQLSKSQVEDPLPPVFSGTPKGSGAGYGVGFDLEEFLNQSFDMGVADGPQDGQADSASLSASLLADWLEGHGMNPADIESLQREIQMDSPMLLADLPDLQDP

In general, inhibition refers to the change of the read-out against control, counted positive when it falls. Take `CCN(CC)CC(=O)Nc1c(C)cccc1C`: the values for the fluorescence ratio in test [1] and in test [4] were 1.01 (inactive) and 0.96 (inactive), respectively. In addition, the inhibition in [2] is -1.98% (inactive); in [3], -0.87% (inactive); in test [13] it was -1.54% (inactive). The nuclear beta-catenin stimulation is -0.4% (inactive) in test [5] (at 10 µM) and 0.8% in [5] (stimulation, at 2 µM). The insulin secretion stimulation in test [6] was -1.4% (inactive). The viability decrease in test [7] is -9.9% (inactive). In addition, the tube area decrease in [8] was 9.2% (inactive). In addition, in [9], the GLP1 secretion stimulation was 0.9% (inactive). In addition, the inhibition of viability in test [10] is -5.2% (inactive). For the same molecule, the viability decrease (inhibition) is -0.2% (inactive) in test [11] and 0.45% (inactive) in [12]. Also, the red/green cell ratio (normalised) in test [14] was 1.11 (inactive). The figures for the normalised cell number in [14] (setting [20]) and in test [14] (setting [21]) were 1.01 and 1.12, respectively. Moreover, the z-score is -0.329 (inactive) and 0.222 (inactive) and 0.215 (inactive) in test [15] (setting [22]); -0.148 and 0.143 and 0.303 in test [15] (setting [23]). For the same molecule, the remaining NAD in test [16] was 10 nM (inactive). The luciferase signal in test [17] is 48 AU (inactive). Moreover, in test [18], the log fold change Tl+ flux is 0.00448 (inactive).
As for `Nc1c2c(nc3ccccc13)CCCC2`, the fluorescence ratio in [1] was 0.95 (inactive); in test [4], 0.85 (inactive). Also, the inhibition in test [2] was -4.36% (inactive); in test [3] it was -0.1% (inactive); in test [13], -0.369% (inactive). For the same molecule, the nuclear beta-catenin stimulation in test [5] (at 10 µM) is 1.3% (inactive); in test [5] (stimulation, at 2 µM), 2.2%. Besides, the insulin secretion stimulation in [6] is 32.7% (active). The viability decrease in test [7] was 2.75% (inactive). Moreover, in test [8], the tube area decrease was 19% (inactive). Moreover, the GLP1 secretion stimulation in test [9] is 13% (inactive). The inhibition of viability in [10] was 4.9% (inactive). Besides, the viability decrease (inhibition) in test [11] is 22.5% (inactive); in test [12] it was 3.1% (inactive). Further, the red/green cell ratio (normalised) in test [14] was 1.47 (inactive). In addition, the normalised cell number in test [14] (setting [20]) was 0.89; in test [14] (setting [21]), 1.3. The z-score in [15] (setting [22]) is 0.221 (inactive) and 0.852 (inactive); in test [15] (setting [23]), 0.161 and -0.102. In test [16], the remaining NAD is 10 nM (inactive). In addition, the luciferase signal in test [17] was 164 AU (inactive). Moreover, in test [18], the log fold change Tl+ flux was 0.0646 (inactive).
As a reminder, the viability is a read-out of living cells in per cent, often relative to untreated cells. Turning to `O=C1N=C(O)CN1/N=C/c1ccc(-c2ccc([N+](=O)[O-])cc2)o1`, the parasite load remaining in test [19] is 21.2% (inactive) and 82.2% (inactive) and 9.57% (inactive). Besides, in test [19], the viability was 47.1% and 91.4% and 102%. Besides, the nuclear beta-catenin stimulation was 4.1% (inactive) in [5] (at 10 µM) and 4.2% in test [5] (stimulation, at 2 µM). Further, in test [6], the insulin secretion stimulation is 2.6% (inactive). The viability decrease in test [7] is 9.2% (inactive). The tube area decrease in test [8] is -8.8% (inactive). Besides, in [9], the GLP1 secretion stimulation is 1.9% (inactive). Besides, in test [10], the inhibition of viability was 20.3% (active). For the same molecule, the figures for the viability decrease (inhibition) in [11] and in test [12] were -30.5% (inactive) and 5% (inactive), respectively. In addition, the inhibition in test [13] is 13.4% (inactive). Besides, the red/green cell ratio (normalised) in test [14] was 1.07 (inactive). In addition, the normalised cell number was determined as 1.02 in test [14] (setting [20]) and 1.1 in [14] (setting [21]). Besides, the values for the z-score in test [15] (setting [22]) and in [15] (setting [23]) were 0.073 (inactive) and 0.247, respectively. Also, the remaining NAD in test [16] is 10 nM (inactive). Besides, in test [17], the luciferase signal is 156 AU (inactive).
Consider `O=c1n(CCCN2CCN(c3cccc(Cl)c3)CC2)nc2ccccn12`, for which the fluorescence ratio was 1.01 (inactive) in test [1] and 0.97 (inactive) in [4]. The values for the inhibition in [2], in [3] and in test [13] were -6.73% (inactive), -2.41% (inactive) and -5.67% (inactive), respectively. Also, the nuclear beta-catenin stimulation in test [5] (at 10 µM) was 4.5% (inactive); in test [5] (stimulation, at 2 µM), 0.2%. The insulin secretion stimulation in [6] was -0.1% (inactive). Besides, the viability decrease in test [7] is -48.7% (inactive). Further, the tube area decrease in test [8] is 4.5% (inactive). For the same molecule, the GLP1 secretion stimulation in test [9] was 0.4% (inactive). In addition, the inhibition of viability in test [10] is 16.6% (inactive). In addition, the viability decrease (inhibition) in test [11] is 9.9% (inactive); in test [12], 2.2% (inactive). Also, in [14], the red/green cell ratio (normalised) is 1.12 (inactive). Also, the figures for the normalised cell number in [14] (setting [20]) and in [14] (setting [21]) were 1.02 and 1.14, respectively. Besides, the z-score was 0.0745 (inactive) in test [15] (setting [22]) and -0.0668 in test [15] (setting [23]). Further, the remaining NAD in test [16] is 10 nM (inactive). Besides, the luciferase signal in [17] is 72 AU (inactive). For the same molecule, the log fold change Tl+ flux in [18] is 0.0157 (inactive).
